Data on 37 compounds can be found in PMC5540273 (PLoS ONE, 2017).
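Further: KINOMEscan kinase panel screen.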

The first experiment concerns FGFR1. Particulars: concentration: 1 μM, replicates: in singlicate; n = 1.
For the compound `COc1cccc(-c2ccc3c(NC(=O)C4CC4)n[nH]c3n2)c1` [SB-710903], the “%Inh” value turned out to be 0%.
On the same count and under the same terms, the value for `CC(=O)N1CCN(c2ccc(Nc3nccc(-c4sc(C(C)C)nc4-c4cccc(NS(=O)(=O)c5cccc(Cl)c5)c4)n3)cn2)CC1` [GSK1660437] was 20%.
For the compound `CC(C)(C)c1ccc2nccc(Nc3cccc(O)c3)c2c1` [GW856795], the “%Inh” value is given as 0%.
Still for that read-out and setting: the value for `COc1cc2c(cc1OCCN1CCNCC1)ncc1c3ccc(C#N)cc3[nH]c21` was 0%.
Still for that read-out and setting: under `O=C(Nc1cccc(-c2nn3ncccc3c2-c2ccnc(Nc3ccccc3)n2)c1)c1c(F)cccc1F` [GSK198271] stands 0%.

In another experiment the test system is FGFR2. Particulars: concentration: 1 μM, replicates: in singlicate; n = 1.
Take `FC(F)(F)c1ccc(/C=C/c2cncnc2Nc2ccc3[nH]c(Cc4ccccc4)nc3c2)cc1` [GW709199]: the “%Inh” value is given as 0%.
Still for that read-out and setting: under `CN(C)Cc1ccc(-c2ccc3c(Nc4ccc(Oc5ccccn5)cc4)ccnc3c2)o1` [GW567148] stands 12%; under `Cc1ccc(F)c(C(=O)Nc2cccc(-c3nn4ccccc4c3-c3ccnc(Nc4cccc(F)c4)n3)c2)c1F` [GSK361061], 0%.
On to `Cc1occc1-c1ncc(OC[C@@H](N)Cc2c[nH]c3ccccc23)cc1-c1ccc2[nH]nc(C)c2c1.O=C(O)C(F)(F)F` [GSK682037], for which the “%Inh” value came to 0%.
Same read-out and setting: the value for `CN(C)S(=O)(=O)c1cc(-c2ccc3nccc(-c4cccc(S(N)(=O)=O)c4)c3c2)cnc1N` [GSK1669921] was 22%; that for `COCCOCCOc1cc2ncc3c4ccc(C#N)cc4[nH]c3c2cc1OC` was 25%; that for `COc1cccc(C2=C(Nc3ccc(Cl)c(C(=O)O)c3)C(=O)NC2=O)c1` [SB-390769] was 0%.
`Oc1cc(Nc2ccnc3cc(I)ccc23)ccc1F` [GW552771]: the “%Inh” value turned out to be 0%.
Same read-out and setting: under `Cc1ccc(S(=O)(=O)Nc2ccc(Nc3nccc(Nc4cccc5[nH]ncc45)n3)cc2)cc1` [GSK581271] stands 15%; under `Cc1ccc(C(=O)N2CC[C@@H](O)C2)cc1-n1c(C)cc(OCc2ccc(F)cc2F)c(Br)c1=O`, 66%; under `COC(=O)Nc1nc2cc(Oc3ccc(NC(=O)Nc4cc(C(F)(F)F)ccc4F)cn3)ccc2[nH]1.Cl.Cl` [GW681170], 0%.
The same measure, in the same setting: the value for `COc1cc(Nc2nccc(N3CCC(NC(=O)c4cc5ccccc5s4)C3)n2)cc(OC)c1OC` (stereo not drawn) [GSK1379760] was 0%.
Same read-out and setting: under `O=C(Nc1cccc(-c2nn3ccccc3c2-c2ccnc(Nc3cccc(F)c3)n2)c1)c1c(F)ccc(F)c1Cl` [GSK357952] stands 0%; under `O=C(Nc1ccccc1F)NC1CCN(c2ccnc(Nc3ccc(F)cc3)n2)CC1` [GSK1379800], 0%.
For `O=c1[nH]cc(-c2ccc(N3CCOCC3)cc2)c2sc(-c3cn[nH]c3)cc12` [GSK2276055], the “%Inh” value is 0%.
The same measure, in the same setting: the value for `COc1cccc(C(=O)Nc2cccc(Oc3ccc4nc(NC(=O)C5CC5)cn4n3)c2)c1` was 88%.
For `O=C(Nc1cccc(Oc2ccc3nc(NC(=O)C4CC4)cn3n2)c1)c1ccccc1C(F)(F)F`, the “%Inh” value is on record as 23%.
The same measure, in the same setting: the value for `NCCCC(NC(=O)c1cc(Br)c(-c2ccnc3[nH]ccc23)s1)c1ccccc1.O=C(O)C(F)(F)F.O=C(O)C(F)(F)F` (stereo not drawn) [GSK1287544] was 16%.
The same measure, in the same setting: under `COC(=O)Nc1nc2ccc(Oc3ccc(NC(=O)Nc4cc(C(F)(F)F)ccc4F)cc3)cc2n1C.Cl` [GW692089] stands 0%; under `COc1cc(Nc2nccc(-c3c(-c4cccc(NC(=O)c5c(F)cccc5F)c4)nn4ncccc34)n2)cc(OC)c1OC` [GSK327238], 61%.
With `CN1CCN(CCCNc2nccc(-c3c(-c4ccc(F)cc4)nn4cc(C(F)(F)F)ccc34)n2)CC1` [GW621581], the “%Inh” value was 0%.
With `Cc1ccc(C)c(NC(=O)NC2CCN(c3ccnc(Nc4ccc(F)cc4)n3)C2)c1` (stereo not drawn) [GSK1379720], the “%Inh” value is reported as 14%.
Consider `Cc1cccc(Nc2nc(N[C@H]3CCNC3)ncc2C(N)=O)c1.Cl` [GSK2197149], for which the “%Inh” value worked out at 0%.
For `COc1ccc(Nc2nccc(NCCNC(=O)c3cc4ccccc4s3)n2)cc1` [GSK1379896], the “%Inh” value is given as 0%.
On the same count and under the same terms, the value for `Nc1ncc(-c2cccnc2)c2scc(-c3ccc4c(c3)CCN4C(=O)Cc3ccccc3)c12` [GSK683281] was 10%; that for `Cl.Cl.NCC(NC(=O)c1cc(-c2ccccc2)c(-c2ccnc3[nH]ccc23)s1)c1ccccc1` (stereo not drawn) [GSK1321561] was 14%; that for `Nc1ncc(-c2ccc3nccc(-c4ccncc4)c3c2)cc1S(=O)(=O)N1CCOCC1` [GSK1627798] was 0%.
The same measure, in the same setting: the value for `CCn1c(-c2nonc2N)nc2c(C#CC(C)(C)O)ncc(OCCCCN)c21.O=C(O)C(F)(F)F.O=C(O)C(F)(F)F` [GSK507274] was 60%; that for `Nc1n[nH]c2cnc(-c3ccccc3)cc12` [SB-642124] was 35%; that for `Cl.c1ccc(-c2ccc3c(Nc4ccc5[nH]ncc5c4)ccnc3c2)nc1` [GW440137] was 0%.
Turning to `Nc1ncnc2c1nc(-c1ccccc1)n2-c1ccccc1` [SKF-97293], the “%Inh” value worked out at 20%.
Same read-out and setting: the value for `Cn1cc(-c2ccc3c(c2)CCN3C(=O)Cc2cccc(Cl)c2)c2c(N)ncnc21` [GSK2606590] was 0%; that for `COc1cccc(-c2ccc3c(NC(=O)C4CC4)n[nH]c3n2)c1` [SB-710903] was 0%.
`CC(=O)N1CCN(c2ccc(Nc3nccc(-c4sc(C(C)C)nc4-c4cccc(NS(=O)(=O)c5cccc(Cl)c5)c4)n3)cn2)CC1` [GSK1660437]: the “%Inh” value worked out at 0%.
Still for that read-out and setting: the value for `CC(C)(C)c1ccc2nccc(Nc3cccc(O)c3)c2c1` [GW856795] was 0%; that for `COc1cc2c(cc1OCCN1CCNCC1)ncc1c3ccc(C#N)cc3[nH]c21` was 16%.
Same read-out and setting: under `O=C(Nc1cccc(-c2nn3ncccc3c2-c2ccnc(Nc3ccccc3)n2)c1)c1c(F)cccc1F` [GSK198271] stands 7%.
